NPR1 antag: antagonists of human natriuretic peptide receptor Npr1 | P16066 | HEK293 hNpr1 GloSensor cGMP, ANP-stimulated luminescence | Potency, µM (doses to about 46.3 µM), for inactives: at the highest dose activity change, negative = inhibition, usual class: inhibitors | actives 1.6% (n = 76,000) | AID 1347048; calls by dose curve; also: % is scaled to controls: 0 for no effect and ±100 for the full control effect; nearly all actives have a fitted effect of over 60% in size
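Compound pre-incubated 30 min at room temperature on GloSensor-loaded HEK293 cells stably carrying hNpr1 and the pGS-40F cGMP biosensor. Stimulation uses hNppA at 0.1 nM final; luminescence is taken at baseline and 20 min post-agonist.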
HEK cytotox: kills HEK 293 cells | HEK 293 viability, ATP luminescence (CellTiter-Glo), 48-72 h | actives 6.6% (n = 94,000) | Potency, µM (doses to about 115 µM), without a hit: at the top dose activity change, negative = cytotoxicity, actives largely listed as inhibitors; also: % is scaled to controls: 0 for no effect and ±100 for the full control effect; nearly all actives have a fitted effect of over 60% in size
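HEK 293 seeded at 250 cells/well receive compound via pintool. After 48 or 72 hr at 37 degree Celsius, 5% CO2 and 95% humidity, CellTiter-Glo is dispensed and luminescence read following 10 min at room temperature.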
NIH3T3 tox: kills NIH 3T3 cells; AID 1345082; Potency, µM (titrated, usually from 96.7 µM), without a hit: top-dose activity change, negative = cytotoxicity, actives largely listed as inhibitors; actives 4.3% (n = 94,000); NIH 3T3 viability, CellTiter-Glo ATP luminescence, 48-72 h; also: % is scaled to controls: 0 for no effect and ±100 for the full control effect; nearly all actives have a fitted effect of over 55% in size
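Viability of NIH 3T3 cells after 48 or 72 hr compound treatment at 37 °C was assessed by CellTiter-Glo, with luminescence imaged following a 10 min room-temperature step.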
FLuc inh: blocks purified firefly luciferase enzyme activity; P08659; purified P. pyralis luciferase, luminescence, biochemical; Potency, µM (series often up to 115 µM), actives largely listed as inhibitors; actives 2.5% (n = 76,000); AID 1347043; also: % is scaled to controls: 0 for no effect and ±100 for the full control effect; nearly all actives have a fitted effect of over 65% in size
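Purified 10nM P. pyralis luciferase with 10uM D-luciferin and 10uM ATP in 50mM Tris acetate pH 7.5, 10mM Mg acetate, 0.01% Tween-20, 0.05% BSA. qHTS titration; luminescence read by CCD imager.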
GPT2 inh: blocks human glutamate pyruvate transaminase 2; Recombinant GPT2, coupled pyruvate oxidase/HRP Amplex Red fluorescence; Potency, µM (highest dose often 57.7 µM), without a hit: top-dose activity change, negative = inhibition, hits mostly inhibitors; actives 0.25% (n = 100,000); AID 1671188; also: % is scaled to controls: 0 for no effect and ±100 for the full control effect; nearly all actives have a fitted effect of over 60% in size
Target sequence (Q8TD30 whole entry, looked up): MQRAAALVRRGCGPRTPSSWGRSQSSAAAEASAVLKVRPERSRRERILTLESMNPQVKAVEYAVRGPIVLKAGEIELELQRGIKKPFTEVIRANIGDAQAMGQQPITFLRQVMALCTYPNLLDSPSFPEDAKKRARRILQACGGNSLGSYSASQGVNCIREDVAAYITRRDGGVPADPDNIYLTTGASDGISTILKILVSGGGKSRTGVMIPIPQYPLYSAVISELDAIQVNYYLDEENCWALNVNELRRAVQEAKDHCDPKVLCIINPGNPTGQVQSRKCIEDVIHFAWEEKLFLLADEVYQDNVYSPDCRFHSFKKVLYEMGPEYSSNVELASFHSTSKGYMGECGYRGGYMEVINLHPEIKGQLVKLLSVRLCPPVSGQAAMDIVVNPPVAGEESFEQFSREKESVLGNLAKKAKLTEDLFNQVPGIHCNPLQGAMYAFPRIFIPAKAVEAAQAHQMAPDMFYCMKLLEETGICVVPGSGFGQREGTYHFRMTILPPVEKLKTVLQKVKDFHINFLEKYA
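GPT2 10ng/uL, a-KG 250uM, L-Ala 2mM, HEPES pH7.5 + 0.0001% Tween; 30 min RT. Then Amplex mix (PO/HRP/ThPP), 30 min RT dark, fluorescence. AOA 50uM used as positive control.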
NPR1 antag cnf: hNpr1 antagonism, confirmation assay | shares compounds with NPR1 antag | HEK293 hNpr1 cGMP GloSensor luminescence, ANP-stimulated | Potency, µM (series often up to 57.6 µM), for inactives: at the top dose activity change, negative = inhibition, most hits filed as inhibitors | actives 76% (n = 1,400) | AID 1347044; calls by dose curve; also: nearly all actives have a fitted effect of over 70% in size
NPR2 antag: hNpr2 antagonism, selectivity versus Npr1 | HEK293 hNpr2 GloSensor cGMP luminescence, CNP-stimulated | shares compounds with NPR1 antag | Potency, µM (top dose mostly 57.6 µM), for the others: top-dose activity change, negative = inhibition, actives largely listed as inhibitors | actives 67% (n = 1,400); calls by dose curve; also: nearly all actives have a fitted effect of over 70% in size
FLuc counter: inhibits firefly luciferase, false Npr1 antagonist flag. AID 1347047. actives 0.7% (n = 1,400). purified FLuc enzyme, luminescence, Km substrate. Potency, µM (series often up to 57.6 µM), without a hit: at the top dose activity change, negative = inhibition, most hits filed as inhibitors. shares compounds with NPR1 antag; also: 0% is about no effect
GloSensor ctrl: reduces cGMP signal in GloSensor control cells; actives 69% (n = 1,400); Potency, µM (series often up to 57.6 µM), without a hit: at the top dose activity change, negative = inhibition, usual class: inhibitors; HEK293 GloSensor cGMP, SNP-stimulated, luminescence; AID 1347051; shares compounds with NPR1 antag; calls by dose curve; also: % is scaled to controls: 0 for no effect and ±100 for the full control effect; nearly all actives have a fitted effect of over 70% in size
Active calls of the source: *; i = inactive; ? = inconclusive; . = no result given; [ ] = dose if it differs, or a comment. Rows were chosen to be rich in hits. Some 10% of all compounds tested hit in one or more screens of this group. Unless noted, calls follow the shape of the dose curve; as a rule, active = well fitted curve in the direction sought with a large enough effect; inconclusive = small, poorly fitted or top-dose-only effect, or another doubt; inactive = no such curve, though single readings can be large; an effect the other way counts as inactive or inconclusive. Potency is read from the fitted curve at half-maximal effect.

SMILES	NPR1 antag	HEK cytotox	NIH3T3 tox	FLuc inh	GPT2 inh	NPR1 antag cnf	NPR2 antag	FLuc counter	GloSensor ctrl
CN(C)c1ccc(CN2CCn3c(nn(-c4ccc([N+](=O)[O-])cc4)c3=O)C2)cc1	11µM*	32µM*	?	i	i	17µM*	19µM*	3%[86.2 µM]	14µM*
COc1ccc(-c2ccc3nc(-c4ccccc4Cl)oc3c2)c(OC)c1OC	1%	?	?	?	2%	.	.	.	.
O=C(C1CCCN1C(=O)c1cccc(-c2ccccn2)c1)N1CCN(Cc2ccccc2)CC1 (stereo unspecified)	.	-23%	-25%	.	3%	.	.	.	.
COc1cccc(CN2C(=O)OC3(CCN(C(=O)C4CCC4)CC3)C2(C)c2cccnc2)c1 (stereo unspecified)	3%	5%	?	i	-19%	.	.	.	.
O=C(c1ccccc1Br)N1CCN(c2cc(-c3ccc(Cl)cc3)[nH]n2)CC1	2.5µM*	?	25µM*	i	-26%	19µM*	19µM*	0%	12µM*
OCC1(CCOc2ccccc2)CCCN(c2ncnc3sccc23)C1 (stereo unspecified)	1.8µM*	?	?	i	-9%	2.7µM*	3.9µM*	0%	2.2µM*
O=[S+]1([O-])NCC2(CCN(CC3CCCC3)CC2)Oc2ncccc21	.	-23%	-19%	.	-21%	.	.	.	.
Cc1ccc(C(=O)N2CCCC3(CN[S+](=O)([O-])c4cccnc4N3)C2)cc1 (stereo unspecified)	.	-13%	-10%	.	.	.	.	.	.
C=CCN1CCN(C(=O)[C@@H]2CCCN(Cc3ccccc3)[C@@H]2COC)CC1	.	?	-26%	.	2%	.	.	.	.
Cc1ccc(S(=O)(=O)N2CCCC(CCC(=O)N3CCCCC3)C2)cc1 (stereo unspecified)	13µM*	?	?	i	i	?	?	1%	?
COC[C@@H]1CCCN1Cc1cn(-c2ccccc2)nc1-c1ccc(OC)cc1F	9%	?	?	?	i	.	.	.	.
CCc1ccc(CNC(=O)c2cc3c(N4CCCC4)nc(C)cn3n2)cc1	13%	?	?	i	i	.	.	.	.
COc1ccccc1C(=O)N1CCN(CCn2nc3n(c2=O)CCCC3)CC1	.	-12%[172 µM]	-5%[138 µM]	.	.	.	.	.	.
O=C(N[C@H]1CO[C@H]2[C@@H]1OC[C@@H]2Nc1nccc(-c2ccc(-c3ccccc3)cc2)n1)C1CCCCC1	?	?	?	i	-14%	27µM*	?	1%	22µM*
Cc1nn(-c2ccccc2)c2c1C(C1CC1)N(C1CCN(Cc3cccc(C(F)(F)F)c3)CC1)C2=O (stereo unspecified)	.	-2%	1%	.	.	.	.	.	.
COc1ccc(-c2cc(C[C@@H]3CC[C@H](O)[C@@H](CN(C)C)O3)no2)cc1	-29%[70.6 µM]	-7%[172 µM]	-16%[174 µM]	?	2%[88.5 µM]	.	.	.	.
NCCc1cccc(CN2CCC(OCc3ccccc3)CC2)c1	-5%	?	?	i	?	.	.	.	.
CC1=C(C(=O)OC(C)C)C(c2ccccc2C)N2C(CC(=O)NCC3CC3)=CSC2=N1 (stereo unspecified)	?	10µM*	?	i	-6%	?	?	-1%	?
COc1ccc(CNC(=O)C[C@@H]2CCNC[C@@H]2Cc2cc(C(C)(C)C)on2)cc1	-2%[70.6 µM]	?	-27%[138 µM]	i	0%[88.5 µM]	.	.	.	.
O=C(NC1CCCCC1)N1CCC(c2noc(-c3ccccc3)n2)C1 (stereo unspecified)	18µM*	?	?	i	i	27µM*	?	0%	27µM*
c1cncc(CN2CCNc3cc(-c4cn[nH]c4)ncc3C2)c1	-1%[70.6 µM]	?	i	?	i	.	.	.	.
CCCS(=O)(=O)N1CC(Oc2ccc(-c3noc(-c4cccnc4)n3)cc2)C1	14µM*	?	?	i	3%	19µM*	17µM*	-19%	15µM*
COc1ccc2c(c1)C(C(=O)Nc1ccc(C)c([S+](=O)([O-])N3CCOCC3)c1)=CC(C)(C)CO2	.	-18%	?	.	.	.	.	.	.
O=C(c1cc(F)ccc1F)N1CCC(Cc2nc(-c3ccccc3)no2)CC1	5.6µM*	?	?	i	i	7.7µM*	9.7µM*	-15%	8.6µM*
O=C(NCC1CC1)c1cccc(OC2CN(Cc3ccncc3F)C2)c1	10%	-22%	-15%	i	i	.	.	.	.
SMILES	NPR1 antag	HEK cytotox	NIH3T3 tox	FLuc inh	GPT2 inh	NPR1 antag cnf	NPR2 antag	FLuc counter	GloSensor ctrl
COc1ccccc1-c1cccc(CN2CCC(NC(C)=O)CC2)c1	.	-26%	?	.	i	.	.	.	.
CCNc1cc(N2CCC(CCC(=O)N3CCN(c4cccc(OC)c4)CC3)CC2)ncn1	11µM*	35µM*	?	i	i	17µM*	19µM*	-19%	17µM*
N#Cc1ccc(C(=O)NC2CCN(c3cc(-c4ccc(Cl)cc4)[nH]n3)CC2)cc1	?	?	-20%	i	i	?	?	-2%	?
O=C1CN([S+](=O)([O-])C2CC2)CCN1[S+](=O)([O-])c1ccc(Cl)nc1	.	-16%	-25%	.	?	.	.	.	.
O=C(Nc1ccccc1)c1cc2n(n1)CC(c1ccc(Br)cc1)OC2 (stereo unspecified)	18µM*	?	?	i	i	27µM*	?	-14%	?
COc1ccc(CNC(=O)N2CCCC(Cc3noc(-c4ccncc4)n3)C2)cc1 (stereo unspecified)	-3%	?	-34%	i	i	.	.	.	.
COc1ccc(Nc2cnc3ccc(-c4ccccc4OC)nn23)cc1OC	28µM*	?	?	i	i	25µM*	25µM*	?	22µM*
CC(C)c1ccc(CC(=O)N2CCCc3ncc(C(=O)N(C)Cc4ccccc4)cc32)cc1	-20%	?	?	i	-28%	.	.	.	.
COc1ccc(CNC[C@H]2Cn3c(-c4ccc(Cl)cc4)cnc3CO2)cc1	25µM*	56µM*	32µM*	i	2%[88.5 µM]	31µM*	35µM*	1%[86.2 µM]	?
O=C1NC2(CCN(Cc3ccccn3)CC2)COc2ccccc21	-16%[70.6 µM]	-21%[172 µM]	-17%[138 µM]	i	3%[88.5 µM]	.	.	.	.
